Measurements taken from PubChem BioAssay AID489018 (Southern Research Specialized Biocontainment Screening …, 2010).
Among all 2,300 compounds or so, about 350 (15%) were called active. No rule for the calls is given here. Not all results are given here. Results with a measured potency or affinity are listed apart.

Assay: HepG2 cell cytotoxicity, dose response, cytotoxicity control for non-replicating M. tuberculosis project (AID 489018);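 also: HepG2 human liver cells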
Conditions: series mostly up to 20 µM

Which outcome does the source give for `O=C(COc1ccc(Nc2ccccc2)cc1)OCC(=O)N1CCCCC1` here?
The outcome was “inactive”.

For `CCn1nnc(NC(=O)c2sc3ccccc3c2Cl)n1`, which outcome is on record?
Its outcome is “inactive”.

Which outcome does the source give for `O=C(Nc1nccs1)c1sc2ccccc2c1Cl` here?
The outcome was “inactive”.

For `CCCc1ccc(OCc2ccc(C(=O)N/N=C/c3cccnc3)o2)cc1`, which outcome is on record?
Its outcome is “inactive”.

Which outcome does the source give for `O=C(Nc1ccc(Cl)c(Cl)c1)O/N=C/c1ccncc1` here?
The outcome was “inactive”.

With `O=C(COc1ccccc1)NNc1nc2ccccc2s1` as the compound, how does the outcome read?
Its outcome is “inactive”.

With `CC(C)(C)/C(O)=C/c1nc2ccccc2oc1=O` as the compound, how does the outcome read?
The outcome was “inactive”.

Which outcome does the source give for `O=C(N/N=C/c1cc([N+](=O)[O-])ccc1O)C1CCCCC1` here?
Its outcome is “inactive”.

For `Cc1ccc(-c2ccc(/C=N/NC(=O)CN3CCCC3)o2)cc1Cl`, which outcome is on record?
The outcome was “inactive”.

Which outcome does the source give for `Nc1ccc2nc3c(c(Cl)c2c1)CCCC3` here?
Its outcome is “inactive”.

For `CCOC(=O)c1cnc(Nc2nc3ccccc3o2)nc1CSC(=S)N1CCCCC1`, which outcome is on record?
Its outcome is “inactive”.

Which outcome does the source give for `Oc1ccccc1/C=N/Nc1nc2ccccc2o1` here?
The outcome was “inactive”.

With `O=C(OCCCOC(=O)c1ccc([N+](=O)[O-])o1)c1ccc([N+](=O)[O-])o1` as the compound, how does the outcome read?
Its outcome is “inactive”.

For `O=C1Nc2cc(C(=O)NCCCN3CCOCC3)ccc2S/C1=C/c1cccc(Cl)c1`, which outcome is on record?
Its outcome is “inactive”.

For `COc1cccc(/C=C2\SC(=S)N(CCC(=O)N3CCCCC3)C2=O)c1`, which outcome is on record?
The outcome was “inactive”.

For `Cc1ccc2oc(=O)c3cc(C(=O)NCCCN4CCCCCC4)sc3c2c1`, which outcome is on record?
The outcome was “inactive”.

Which outcome does the source give for `CN1C(=O)/C(=C/c2cccc(Cl)c2)Sc2ccc(C(=O)N3CCCC3)cc21` here?
The outcome was “inactive”.

For `Cc1ccc(/C=N/NC(=O)C2COc3ccccc3O2)s1` (stereo not given), which outcome is on record?
Its outcome is “inactive”.

With `Cc1ccnc(NC(=O)c2cc3ccccc3o2)c1` as the compound, how does the outcome read?
The outcome was “inactive”.

For `CC(C)(C)C(=O)/C=C/Nc1ccccc1O`, which outcome is on record?
The outcome was “inactive”.

Which outcome does the source give for `O=C(OCC(=O)N1CCN(c2ccccc2)CC1)c1ccc(Cl)cc1[N+](=O)[O-]` here?
Its outcome is “inactive”.

For `COc1cc(NCCC(=O)c2cccs2)c(OC)cc1Cl`, which outcome is on record?
Its outcome is “inactive”.

With `COC(=O)C1=C(N)OC2=C(C(=O)CC(C)(C)C2)C1c1cccnc1` (stereo not given) as the compound, how does the outcome read?
The outcome was “inactive”.

Which outcome does the source give for `CCOC(=O)CNC(=O)CNC(=O)c1nn(-c2ccc(OC)c(Cl)c2)c(=O)c2ccccc12` here?
The outcome was “inactive”.

Which outcome does the source give for `Cc1cc(Cl)cc(C)c1OCCCCn1ccnc1` here?
Its outcome is “inactive”.

With `CCCCn1c(=O)c(C(=O)Nc2nnc(C(C)C)s2)c(O)c2ccccc21` as the compound, how does the outcome read?
Its outcome is “inactive”.

For `CCCCn1c(=O)c(C(=O)Nc2ncccc2C)c(O)c2ccccc21`, which outcome is on record?
Its outcome is “inactive”.

For `C=CCn1c(=O)c(C(=O)Nc2cccnc2)c(O)c2ccccc21`, which outcome is on record?
Its outcome is “inactive”.

Which outcome does the source give for `CCCCCCn1c(=O)c(C(=O)Nc2nnc(C)s2)c(O)c2ccccc21` here?
Its outcome is “inactive”.

For `Cc1cccnc1NC(=O)c1c(O)c2ccccc2n(C)c1=O`, which outcome is on record?
The outcome was “inactive”.

With `CCn1c(=O)c(C(=O)Nc2ncccc2C)c(O)c2ccccc21` as the compound, how does the outcome read?
Its outcome is “inactive”.

With `Cc1cccc(NCc2ccc([N+](=O)[O-])s2)c1` as the compound, how does the outcome read?
The outcome was “inactive”.

For `c1coc(CNc2nc(N3CCCCC3)nc3ccccc23)c1`, which outcome is on record?
The outcome was “inactive”.

Which outcome does the source give for `Cc1ccc(NC(=O)COC(=O)C2=COCCO2)c([N+](=O)[O-])c1` here?
Its outcome is “inactive”.

For `Cn1c(NC(=O)c2ccccc2)nc2ccccc21`, which outcome is on record?
Its outcome is “inactive”.

For `COc1ccc2c(c1)sc(=N)n2C`, which outcome is on record?
Its outcome is “inactive”.

Which outcome does the source give for `Cc1ccc2c(c1)c(C1=c3ccccc3=NC1=O)c(O)n2C` here?
Its outcome is “inactive”.

With `COc1ccc(COc2cccc(C=O)c2)cc1` as the compound, how does the outcome read?
Its outcome is “inactive”.

With `COc1ccc(C(=O)OCn2nnc3ccccc3c2=O)cc1[N+](=O)[O-]` as the compound, how does the outcome read?
The outcome was “inactive”.

With `COc1ccc(C(=O)C2CCCN(C(=O)c3ccc(CSC)o3)C2)cc1F` (stereo not given) as the compound, how does the outcome read?
The outcome was “inactive”.

For `O=C(N/N=C/c1ccc[nH]1)c1ccncc1`, which outcome is on record?
The outcome was “inactive”.

Which outcome does the source give for `CCOC(=O)CC(=O)Nc1ccc(C(=O)OCC)cc1` here?
The outcome was “inactive”.

With `C/C(=N\Nc1nc2ccccc2[nH]1)c1cc2ccccc2o1` as the compound, how does the outcome read?
Its outcome is “inactive”.

For `O=C(N/N=C/C=C/c1ccccc1[N+](=O)[O-])c1ccncc1`, which outcome is on record?
The outcome was “inactive”.

Which outcome does the source give for `COc1cc(Cl)cc(/C=N/NC(N)=O)c1O` here?
The outcome was “inactive”.

With `O=C(NNc1nc2ccccc2s1)Nc1ccc(F)cc1` as the compound, how does the outcome read?
Its outcome is “inactive”.

Which outcome does the source give for `O=C(N/N=C/c1cccc([N+](=O)[O-])c1O)c1cccs1` here?
The outcome was “inactive”.

For `NC(N)=N/N=C/c1cccc([N+](=O)[O-])c1O`, which outcome is on record?
The outcome was “inactive”.

Which outcome does the source give for `Cc1cc(N/N=C/c2ccccc2[N+](=O)[O-])nc(-n2nc(C)cc2C)n1` here?
The outcome was “inactive”.

With `CCc1nnc(NC(=O)c2cc3ccccc3oc2=O)s1` as the compound, how does the outcome read?
The outcome was “inactive”.

With `Cn1c(=O)[nH]c(=O)c2c1nc([N+](=O)[O-])n2Cc1ccccc1` as the compound, how does the outcome read?
The outcome was “inactive”.

With `C=CCc1cc(Cl)ccc1OCCCn1ccnc1` as the compound, how does the outcome read?
The outcome was “inactive”.

With `COc1ccc(C2(O)CCN(CC(=O)Nc3nc(-c4ccccc4)cs3)CC2)cc1` as the compound, how does the outcome read?
The outcome was “inactive”.

With `Cc1onc(-c2ccccc2Cl)c1C(=O)O/N=C(\N)c1ccc([N+](=O)[O-])o1` as the compound, how does the outcome read?
Its outcome is “inactive”.

For `CCC(CC)COC(=O)C(C#N)c1nc2ccccc2nc1N1CCN(CC)CC1` (stereo not given), which outcome is on record?
Its outcome is “inactive”.

Which outcome does the source give for `NCCOc1ccc(C23CC4CC(CC(C4)C2)C3)cc1` here?
Its outcome is “inactive”.

For `O=c1[nH]c2ccccc2c2oc(CCl)nc12`, which outcome is on record?
Its outcome is “inactive”.

For `N=C1/C(=C/c2ccc(OC(=O)c3ccco3)cc2)C(=O)N=C2SC=CN12`, which outcome is on record?
The outcome was “inactive”.

With `COC(=O)CN(C#N)c1nc(N(C)C)nc(N(C)C)n1` as the compound, how does the outcome read?
Its outcome is “inactive”.

With `O=C(Nc1nnc(C2=COCCO2)o1)c1cccc(C(F)(F)F)c1` as the compound, how does the outcome read?
The outcome was “inactive”.

For `O=C(N/N=C/c1ccc(O)cc1)c1cccc(C(F)(F)F)c1`, which outcome is on record?
The outcome was “inactive”.

With `COc1cccc(CN2CCC(N(CCc3ccccc3)Cc3ccccc3)CC2)c1OC` as the compound, how does the outcome read?
The outcome was “inactive”.

For `OCC#CCSc1nnc(-c2ccc(Br)cc2)o1`, which outcome is on record?
The outcome was “inactive”.

With `COc1cccc(COC(=O)CCNC(=O)c2ccc(Br)cc2)c1OC` as the compound, how does the outcome read?
Its outcome is “inactive”.

With `CCOC(=O)COc1ccc(C(=O)Nc2cccc(Cl)c2C)cc1` as the compound, how does the outcome read?
Its outcome is “inactive”.

Which outcome does the source give for `O=C(NNC1=Nc2ccccc2SC1)c1ccc(F)cc1` here?
Its outcome is “inactive”.

With `O=C(Nc1nnc(-c2ccco2)o1)c1ccc(Cl)s1` as the compound, how does the outcome read?
Its outcome is “inactive”.

For `O=C(Nc1nnc(-c2ccc(Br)cc2)o1)c1ccco1`, which outcome is on record?
Its outcome is “inactive”.

Which outcome does the source give for `CCOc1cc(-c2nnc(NC(=O)c3ccco3)o2)cc(OCC)c1OCC` here?
The outcome was “inactive”.

Which outcome does the source give for `CCOc1ccc(OCCSc2ccc(S(=O)(=O)N3CCN(C)CC3)cn2)cc1` here?
Its outcome is “inactive”.

For `COC(=O)c1ccc(Sc2nnnn2-c2ccccc2)c([N+](=O)[O-])c1`, which outcome is on record?
The outcome was “inactive”.

With `FC(F)c1nnc2ccc(Cl)nn12` as the compound, how does the outcome read?
The outcome was “inactive”.

Which outcome does the source give for `O=C(N/N=C/c1ccc([N+](=O)[O-])s1)c1cccnc1` here?
Its outcome is “inactive”.

For `O=C(COc1ccccc1)Nc1nnc(-c2ccc3c(c2)CCCC3)o1`, which outcome is on record?
The outcome was “inactive”.

For `Cc1cc(Cl)ccc1OCC(=O)NNC(=O)c1cnccn1`, which outcome is on record?
The outcome was “inactive”.
